Vaccinia mCherry = inhibitors of vaccinia virus infection (mCherry reporter signal). 0.63% of 310,000 active. Potency, µM (top dose mostly 36.5 µM), actives largely listed as inhibitors. AID 720579. Vaccinia virus mCherry reporter infection, fluorescence; calls by dose curve; tested in A549 cells; note: nearly all actives have a fitted effect of over 35% in size
HCMV antiviral = human cytomegalovirus inhibition. HFF cells, HCMV-luciferase reporter, 72 h; stronger effect = lower value. 4.5% of 410,000 active. activity change, negative = inhibition, % at 57.5 µM; in the data active = activity change below about -60%; inconclusive = no clear call, values can overlap the other calls; inactive = above about -39%
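Luciferase read-out from HCMV-luciferase-infected HFFs (MOI 1 PFU/cell) 72 h post infection at 37C; compounds added after 16 h cell attachment; activity normalized between buffer-only basal and Salinomycin (10uM) inhibitor controls.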
HCV inh = inhibitors of hepatitis C virus infection; 3.4% of 340,000 active; Huh7.5.1 HCVcc-Cre infection, luciferase reporter, 44 h; Potency, µM (titrated, usually from 41.8 µM), usual class: inhibitors; active = well fitted inhibition curve with a large enough effect; inconclusive = small, poorly fitted or top-dose-only effect, or another doubt; inactive = no such curve, though single readings can be large or run the other way
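After 44 h co-culture of compound, cells and HCVcc-Cre (~0.5 moi), substrate is added for 15 min at room temperature and luciferase measured over 15 sec. Cells were seeded at 1,000/well and pre-cultured 4 h.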
FMDV antiviral = blocks foot and mouth disease virus | FMDV antiviral cell-based qHTS | Potency, µM (highest dose often 57.9 µM), most hits filed as inhibitors | 1.2% of 410,000 active; calls by dose curve; tested in HEK293T cells; note: read-out not given here; nearly all actives have a fitted effect of over 45% in size
Vaccinia Venus = vaccinia inhibition (Venus reporter) | Vaccinia virus Venus reporter expression, fluorescence | Potency, µM (doses to about 36.5 µM), hits mostly inhibitors | 0.46% of 330,000 active; calls by dose curve; tested in A549 cells; note: nearly all actives have a fitted effect of over 30% in size
Hits are given with their value; – = inactive; ? = inconclusive; · = no result given; + = active, no number; ! = repeats disagree; [ ] = another dose, or the depositor's remark. Only some compounds are listed: those with a hit (about 7.3% of all), similar ones and a draw of the others.

SMILES	Vaccinia mCherry	HCMV antiviral	HCV inh	FMDV antiviral	Vaccinia Venus
O=C(NCc1ccc(Cl)cc1)c1ccc2c(=O)n(CC3CCCO3)c(=S)[nH]c2c1 (configuration not stated)	–	?	?	17.8µM	–
CCCCNC(=S)Nc1ccc([N+](=O)[O-])cc1	?	-75	?	–	?
CCn1c(-c2ccccc2F)nc2cc(NC(C)=O)cc(C(=O)N3CCCCC3c3nccn3C)c21 (configuration not stated)	–	·	·	–	–
c1ccc(N2CCN(c3ncnc4c3oc3ccccc34)CC2)cc1	–	–	–	35.5µM	–
COC(=O)c1ccc2c(c1)N(CC(=O)Nc1cccc(Cl)c1C)C(=O)c1ccccc1S2	–	–	·	–	–
COc1cccc(N2CCN(C(=O)C3CCN(S(=O)(=O)c4ccc5c(c4)CC(C)N5C(C)=O)CC3)CC2)c1 (configuration not stated)	·	–	11.2µM	?	·
Cc1ccsc1/C=N/NC(=O)c1cc(-c2ccncc2)nc2ccccc12	?	-95	?	–	?
Cc1ccc(CNC(=O)CNS(=O)(=O)c2cccs2)cc1	–	–	·	–	–
O=C(N/N=C/c1ccccc1F)c1ccccc1OCc1ccccc1	–	–	10µM	–	–
O=C1CCC(C(=O)OCC(=O)Nc2cc(Cl)ccc2F)=NN1	–	–	–	–	–
COc1ccc(CN2CCC(C(=O)Nc3ccc(Oc4ccccc4)nc3)CC2)cc1F	–	-70	2.5µM	?	–
CSc1cccc(NC(=O)c2ccc(CN3CCc4ccccc4C3)cc2)c1	–	-61	8.9µM	?	?
CC1(C)CC(=O)C=C(c2ccccc2-c2ccc3c(c2)OCO3)C1=O	·	–	·	·	·
O=C(Nc1cccc(S(=O)(=O)NC2=NCCC2)c1)c1ccccc1	–	–	–	–	–
CCC(C)(C)n1nnnc1C(c1cc2ccc(OC)cc2[nH]c1=O)N1CCc2ccccc2C1 (configuration not stated)	·	-75	?	–	·
CCOC(=O)N1CCN(Cc2nc3cc(NC(=O)c4ccc(F)cc4)ccc3n2C(C)C)CC1	–[7.34 µM]	-85	·	?	–[7.34 µM]
COc1ccc(CN2CCN(C(=O)c3ccc(S(=O)(=O)N4CCCCCC4)cc3)CC2)cc1	–	-75	?	20µM	–
COc1ccc(S(=O)(=O)N2CCCCCC2)cc1C(=O)OCc1c(C)noc1C	–	–	–	–	–
CCC1CN(CCNC(=O)c2ccc(N3CCOCC3)cc2)Cc2cc(OC)ccc2O1 (configuration not stated)	–	·	·	–	–
CCOCCc1nn2c(=O)cc(COC(=O)c3ccco3)nc2s1	–	–	·	–	–
COC(=O)CCC(=O)N(CCN(C(=O)CCC(=O)OC)c1ccccc1)c1ccccc1	–	-95.5	–	–	–
O=C(CCCN1C(=O)/C(=C\c2ccccc2)SC1=S)Nc1ccc(O)cc1	?	-96	?	–	28µM
O=C(NCCc1c[nH]c2ccccc12)c1cc2sccc2n1Cc1ccccc1	·	–	5.01µM	?	·
O=S(=O)(O)c1cc(O)c2c(O)c(N=Nc3cc(Cl)ccc3O)c(S(=O)(=O)O)cc2c1	–	·	–	13µM	–
CCN1CCN(CCNC(=O)C2CCCN(Cc3nc(-c4cccc(Cl)c4)oc3C)C2)CC1 (configuration not stated)	–	?	10µM	–	–
SMILES	Vaccinia mCherry	HCMV antiviral	HCV inh	FMDV antiviral	Vaccinia Venus
COC(=O)Cc1[nH]n(-c2nc3ccccc3s2)c(=O)c1C(C)=Nc1ccc(Cl)cc1	·	–	–	1µM	·
Cc1cccc(N2CCN(c3ncnc4onc(C)c34)CC2C)c1 (configuration not stated)	–[7.34 µM]	-99.6	·	3.16µM	–[7.34 µM]
C=Cc1ccc(Cn2c(=O)n(-c3ccc(C)cc3)c(=O)c3c2c2cc(OC)ccc2n3C)cc1	–	–	·	–	–
COc1ccc(N(CC(=O)N2CCN(c3ccc(Cl)cc3)CC2)S(=O)(=O)c2c(C)noc2C)cc1	·	–	11.2µM	?	·
COc1ccc(N(C(=O)c2ccco2)C(C(=O)NC2CCCCC2)c2cccs2)cc1OC (configuration not stated)	·	–	–	–	–
COc1ccc(CCNC(=O)Cn2c(=O)nc(-c3ccccc3)c3ccccc32)cc1OC	–	–	·	–	–
OC1(c2ccc(Cl)cc2)CN(c2ccccc2)C2=[N+]1CCS2 (configuration not stated)	–	–	13µM	–	–
Cc1noc(Cn2c(=O)c3ccccc3n(CC(=O)Nc3ccc(C(C)C)cc3)c2=O)n1	–	–	·	–	–
CCOC(=O)C(NCc1ccc2c(c1)OCO2)(NC(=O)c1ccccc1)C(F)(F)F (configuration not stated)	–	-61	–	–	–
Cc1ccc(/C=C/C(=O)Nc2ccc(S(N)(=O)=O)cc2)o1	–	–	?	–	–
O=C(c1cc(COc2c(F)cccc2F)on1)N1CCC(c2ccncc2)CC1	–	-84	5µM	–	–
N#Cc1nc(-c2ccc(OCc3ccc(Cl)cc3)cc2)oc1N1CCCCCC1	–	·	·	·	–
CCOC(=O)C1CCN(C(=O)C2CCN(c3nnc(C)c4c(C)n(-c5ccccc5)nc34)CC2)CC1	–	–	·	–	–
O=c1c2c3c(sc2n(CCN2CCCC2)c(=O)n1Cc1ccco1)CCCCC3	·	–	10µM	–	·
Cc1ccc(C(=O)N(Cc2cc3cc4c(cc3nc2N2CCOCC2)CCC4)CC2CCCO2)s1 (configuration not stated)	–	·	·	–	–
CSc1ccc(CN2C(=O)C(C)ON=C2c2ccccc2F)cc1 (configuration not stated)	–	-98	·	–	–
CC(C)NC(=O)N1c2ccccc2Sc2ccccc21	–	?	–	–	–
O=C(CCCn1c(=O)[nH]c2ccsc2c1=O)N1CCN(c2cccc(C(F)(F)F)c2)CC1	–	-105	·	?	–
Cc1ccc(N2C(=O)CS(=O)(=O)C23C(=O)N(Cc2ccccc2F)c2ccccc23)cc1Cl (configuration not stated)	–	–	·	–	–
CCN(c1cc(C)cc(C)c1)S(=O)(=O)c1nnc(NC(=O)c2ccccc2C)s1	–[7.34 µM]	–	·	–	–[7.34 µM]
C=CCN1CCN(C(c2ccc(Cl)cc2)c2nnnn2CCc2ccc(OC)c(OC)c2)CC1 (configuration not stated)	–	-100.7	–	–	–
Fc1ccc(Oc2nc(-c3ccccn3)nc3ccccc23)cc1	?	?	–	?	?
COc1ccc(N2CCN(C(=O)Cc3noc4ccc(C)cc34)CC2)cc1	–	–	·	–	–
O=C(N/N=C/c1ccccn1)c1cc(-c2ccncc2)nc2ccccc12	?	–	–	–	–
Cc1ccccc1OCC(=O)N/N=C/c1ccc([N+](=O)[O-])o1	·	-86	?	?	·
